Measurements published in paper PMC6919601, “Identification of Plasmodium dipeptidyl aminopeptidase allosteric inhibitors by high throughput screening” (PLoS ONE, 2019).
In all, about 110,000 compounds went through this assay and about 230 (0.21%) showed an effect of 50% or more. What follows is part of a selection rich in strong results, with near analogues and random picks from the rest.

Molecular target: DPAP1 (Plasmodium falciparum, UniProt Q8IIJ9)
Experiment: primary screen, percent inhibition; read by cleavage of a fluorogenic dipeptide substrate; higher = more effect of the substance
Parameters: species or system P. falciparum D10 trophozoite lysates; single well
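Also: 30 min substrate incubation versus DMSO and 10 µM JCP410 controls.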

Chain of DPAP1 (Q8IIJ9 whole entry, looked up): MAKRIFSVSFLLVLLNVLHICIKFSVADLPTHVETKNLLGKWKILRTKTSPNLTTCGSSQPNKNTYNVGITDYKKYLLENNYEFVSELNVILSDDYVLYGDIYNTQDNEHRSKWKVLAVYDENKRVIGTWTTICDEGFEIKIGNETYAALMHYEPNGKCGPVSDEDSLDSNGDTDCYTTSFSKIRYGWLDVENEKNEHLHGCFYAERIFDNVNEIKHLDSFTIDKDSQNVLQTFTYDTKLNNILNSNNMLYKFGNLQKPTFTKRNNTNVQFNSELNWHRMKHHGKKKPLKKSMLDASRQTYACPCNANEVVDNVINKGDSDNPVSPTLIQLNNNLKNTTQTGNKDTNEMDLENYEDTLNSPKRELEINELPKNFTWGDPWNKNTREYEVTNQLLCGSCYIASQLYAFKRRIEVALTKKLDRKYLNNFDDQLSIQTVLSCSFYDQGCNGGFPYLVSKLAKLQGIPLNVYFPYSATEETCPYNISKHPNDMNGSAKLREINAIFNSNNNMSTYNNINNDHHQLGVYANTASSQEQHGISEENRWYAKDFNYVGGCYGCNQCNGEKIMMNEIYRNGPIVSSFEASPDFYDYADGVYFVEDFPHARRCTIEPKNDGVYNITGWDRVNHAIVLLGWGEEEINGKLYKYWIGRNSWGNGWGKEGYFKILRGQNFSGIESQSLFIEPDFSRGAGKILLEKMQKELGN

Compound | % Inhibition @ 10 uM
CCc1ccc(C2c3c(oc4ccccc4c3=O)C(=O)N2c2nc(C)c(C(=O)OC)s2)cc1 (stereo not drawn) | -1.86%
CCn1cc2c(n1)-c1c(oc(C(=O)NCc3cccc(Br)c3)c1C)CC2 | 13.8%
CCn1c2ccc(F)cc2c2nnc(S)nc21 | 32.8%
Cc1nnc2c(NCc3ccc4c(c3)OCO4)nc3ccc(C(=O)c4ccccc4)cc3n12 | 79.7%
O=C(Nc1ccccc1)c1nc2ccccc2s1 | 5.39%
Cc1[nH]c2ccccc2c1CCNC(=S)NC(C)(C)C | -0.431%
COc1cc(CN2CCN(c3ccccc3C)CC2)cc(OC)c1 | 1.9%
CCOC(=O)C1=C(O)/C(=C\c2ccccc2OC)N=C1C | -1.6%
C=C(C)Cn1c(C(C)NC(=O)CCC)nc2ccccc21 (stereo not drawn) | 1.41%
COc1ccccc1CC(=N)NOC(=O)c1ccccc1OC | 5.37%
CC[C@H](C)[C@H](NC(=O)Cc1ccncc1)C(=O)N[C@@H](CCc1ccccc1)C(=O)CO | -4.17%
CCOC(=O)/C=C(\C)N1N=C2c3ccc(OC)cc3CCC2C1c1ccc(OC)cc1 (stereo not drawn) | 60.6%
CC(=O)Nc1ccc(NC(=O)CN(c2cccc(F)c2)S(C)(=O)=O)cc1 | 8.06%
CCOC(=O)c1c(-c2ccc(F)cc2)csc1NC(=O)c1c(-c2ccccc2)noc1C | 0.64%
O=C(N/C(=C\c1ccco1)C(=O)N1CCN(C/C=C/c2ccccc2)CC1)c1ccccc1 | 2.09%
CC(C)C[C@H](NC(=O)c1cc2cc(OCCN3CCOCC3)ccc2o1)C(=O)NC1COCC1=O (stereo partly drawn) | -8.26%
Cc1cccc(C)c1-n1c(C)cc(/C=C2\C(=N)N3N=C(S(C)(=O)=O)SC3=NC2=O)c1C | 5.1%
COc1ccc(-c2noc(CCC(=O)NCc3cc(OC)ccc3OC)n2)cc1 | 0.675%
O=C(O)CSC12CC3CC(CC(C3)C1)C2 | -0.415%
N#Cc1cc2c(N)c(C(=O)c3ccc(Br)cc3)sc2nc1N | 2.7%
COc1ccc(Br)cc1CNC(=O)c1ccc2c(c1)ncn2C1CCCC1 | 3.66%
COc1ccc(C(=O)CCN(C)CC(=O)O)cc1 | 55.8%
O=C1NC(=O)/C(=C\c2ccc(-c3ccc(Cl)c(C(=O)O)c3)o2)S1 | 8.24%
CCN(CC)C(=O)CSc1nc2c(c(C(F)(F)F)c1C#N)CCC2 | 5.64%

Compound | % Inhibition @ 10 uM
CN(C)c1ccc(NC(=O)NC2CCCCC2)cc1 | -12.2%
O=C(Nc1ccccc1)N1CCN(c2ccccc2)CC1 | 1.33%
CN1CSC2=C(C#N)C(c3cccc(OCc4ccccc4)c3)CC(=O)N2C1 (stereo not drawn) | 71.1%
COC(=O)c1cc2c(C)nn(-c3ccccc3)c2s1 | 4.7%
C=CCN1C(=O)C(CC(=O)NCC)S/C1=N\c1cccc2ccccc12 (stereo not drawn) | 0.512%
COc1ccc(C(=O)N2CCN(C(=O)c3ccc(OC)cc3)CC2)cc1 | -1.61%
N#CNC(=N)CSc1nc(-c2ccccc2)cc(C(F)(F)F)c1C#N | 0.0719%
CCNc1nc(-c2ccccc2)cs1 | 89.1%
CN(Cc1ccccc1)C(=O)c1ccc(C(C)(C)C)cc1 | 8.01%
CCOc1ccc(C2CC(=O)N3CN(Cc4ccccc4)CSC3=C2C#N)cc1 (stereo not drawn) | 48.5%
CCOc1ccc(-c2cn(-c3ccccc3F)c(S)n2)cc1 | 56.2%
CC(C)Cc1c(C#N)c(S)nc2c1CCCC2 | 90.5%
COc1ccc2nc3sc(C(=O)N4CCN(C)CC4)cc3cc2c1 | -5.06%
N#CC1=C2SCN(C3CCCC3)CN2C(=O)CC1c1ccc(Cl)cc1 (stereo not drawn) | 55.3%
Cc1nnc(NC(=O)CSc2nnc(CNC(=O)COc3ccc(Cl)cc3)o2)s1 | -5.27%
COc1cc(-c2nnc3sc(/C=C/c4ccccc4)nn23)cc(OC)c1OC | 59.6%
CC(=O)Nc1ccc(NC(=O)c2cccc(Cl)c2Cl)cc1 | 3.74%
CCn1ncc(Br)c1C(=O)Nc1ccc(S(=O)(=O)Nc2ccc(OC)cc2)cc1 | -4.43%
Cc1ccccc1-n1cc(-c2ccc3c(c2)OCO3)nc1S | 83.7%
CCOc1ccc(C(=O)N(Cc2nc(-c3ccc(Cl)cc3)no2)C(C)C)cc1 | -1.84%
CCOC(=O)c1c(NC(=O)/C=C/C(=O)O)sc2c1CCN(Cc1ccccc1)C2 | -1.92%
Cc1nc2c3ccccc3n3c(CCCC(=O)NC4CCN(Cc5ccccc5)CC4)nnc3n2n1 | 2.04%
CCc1ccc(C2CC(=O)N3CN(Cc4ccco4)CSC3=C2C#N)cc1 (stereo not drawn) | 33.6%
O=c1[nH]c(=S)[nH]c2sc3c(c12)CCN(Cc1ccccc1)C3 | 1.4%
